The text below walks through data of PubChem BioAssay (NCI).

SMILES strings stand for the structures. About 83,000 compounds went through this panel and 20% of them were active in at least one assay; those are over-represented in the sample as a whole.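 Cell lines were cultured in 96-well plates, exposed to a single compound concentration, and assessed for percent growth 48 hours later.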 Unmarked numbers belong to inactive results. The source made the active and inactive calls. How the source made its calls: active means growth percent below 10; inactive means the rest.

For the assay, the system named is HCT-15 colon. In words: NCI-60 one-dose screen, 48 h (100 = growth as untreated, 0 = no growth, -100 = all killed). As to conditions: 10 µM unless noted.
As to `CC(C)(C)c1ccc(Cn2cc(CSc3nc4ccccc4s3)nn2)cc1`, the growth is 99.7%.

Consider `CCN1CCN(Cc2ccc(Cc3ncc(F)c(-c4cc(F)c5nc(C)n(C(C)C)c5c4)n3)nc2)CC1`, for which the growth was 32.9%. For the compound `CC(=O)NCC(=O)N1[C@@H]2CC[C@H]1c1ccc(Nc3ncc(C(F)(F)F)c(NC4CCC4)n3)cc12`, the growth is 26.8% [2.5 µM]. For the compound `O=C(NOCCO)c1cc(CN2OCCCC2=O)c(F)c(F)c1Nc1ccc(I)cc1F`, the growth was 50.6%. The result for `CC(C)CC(=O)Nc1n[nH]c2c1CN(C(=O)C1CCN(C)CC1)C2(C)C` reads 78.8%. For the compound `Cc1ccc(N)cc1CN1C(=O)c2ccccc2C1=O`, the growth was 101%.

Take `COCc1c(-c2ccc(NC(=O)Nc3cc(C(F)(F)F)ccc3F)c(F)c2)c2c(N)ncnn2c1CN1CCOCC1`: the growth was -21% (active). In the case of `O=C(CNc1nc2ccccc2s1)Nc1ccc(-c2nc3ccccc3s2)cc1` it was 105%; in that of `N#CC[C@H](C1CCCC1)n1cc(-c2ncnc3[nH]ccc23)cn1`, 89.7%. Consider `C=CC(=O)Nc1cc2c(Nc3ccc(F)c(Cl)c3)ncnc2cc1C#CC(C)(C)N1CCN(C)CC1`, for which the growth is -78% (active). As for `CC(=O)C1=C(C)NC(SCc2nnc(-c3ccc(C)cc3)o2)=NC1c1ccc(F)cc1` (stereo not given), the growth was 101%. `CNC(=O)c1ccc(Nc2ncc(C(F)(F)F)c(NCc3nccnc3N(C)S(C)(=O)=O)n2)cc1`: the growth is 1.88% (active). As to `C/C=C/C=N/NC(=S)Nc1ccccc1`, the growth was 99%. As for `COc1cc(N2CCC(N(C)C)CC2)ccc1Nc1ncc(Cl)c(Nc2ccccc2P(C)(C)=O)n1`, the growth was 7.34% (active). Consider `CN1CCN(CCCOc2cccc3nc(Nc4ccc(Cl)c(C(F)(F)F)c4)ccc23)CC1`, for which the growth was -49.6% (active). In the case of `C#Cc1cccc(Nc2ncnc3cc(OC)c(OCCCCCCC(=O)NO)cc23)c1` it was 7.16% (active); in that of `Cc1ccc(-n2nc(C(C)(C)C)cc2NC(=O)NCc2cc(F)ccc2Oc2ccc3c(cnn3CCO)c2)cc1`, 17.5%. Regarding `Cn1ccnc1C(=O)/C=C/c1ccc(CC(=O)Nc2ccc(Br)cc2)cc1`, the growth is 5.5% (active). Take `Cc1[nH]n(C(N)=S)c(=O)c1N=Nc1ccc(S(=O)(=O)Nc2ccncn2)cc1`: the growth was 113%. As for `Cc1[nH]c(/C=C2\C(=O)Nc3ccc(F)cc32)c(C)c1C(=O)NC[C@H](O)CN1CCOCC1`, the growth was 19.1%. As for `Cn1ncc(Cl)c1-c1cc(C(=O)N[C@H](CN)Cc2cccc(F)c2)sc1Cl`, the growth is 16.9%. As to `Cn1cc(-c2ncnc3ccc(-c4cnc(Cl)c(NS(C)(=O)=O)c4)cc23)c2ccccc21`, the growth is 13.2%.

Turning to `O=[N+]([O-])c1cc(Br)cc2c1[nH]c1ccc(Br)cc12`, the growth is 81.8%. For `COc1ccc2c(OCc3nnc4ccc(-c5ccccc5)nn34)ccnc2c1`, the growth is 96.9% [2.5 µM].

For the compound `CC(=O)O[C@]1(C)C[C@H](O)[C@]2(O)C=CO[C@H](O[C@@H]3O[C@H](CO)[C@@H](O)[C@H](O)[C@H]3O)[C@@H]21`, the growth is 99.1%. As to `COc1cc2cc(NCc3ccc(F)cc3)nc(C)c2cc1OC`, the growth is 50.9%. As for `O=C(Nc1nc2cccc(-c3ccc(CN4CCS(=O)(=O)CC4)cc3)n2n1)C1CC1`, the growth was 94.7%. As for `N#Cc1c(-c2ccc(Cl)cc2)csc1NC(=O)Nc1cccc(C(F)(F)F)c1`, the growth is 11.7%. `O=C(c1ccc(/C=C/c2n[nH]c3ccccc23)cc1)N1CCNCC1`: the growth was 40.3%. The result for `Cc1cnc(Nc2ccc(OCCN3CCCC3)cc2)nc1Nc1cccc(S(=O)(=O)NC(C)(C)C)c1` reads 5.6% (active); that for `CO[C@H]1C[C@@H]2CC[C@@H](C)[C@@](O)(O2)C(=O)C(=O)N2CCCC[C@H]2C(=O)O[C@H]([C@H](C)C[C@@H]2CC[C@@H](OCCO)[C@H](OC)C2)CC(=O)[C@H](C)/C=C(\C)[C@@H](O)[C@H](OC)C(=O)[C@H](C)C[C@H](C)\C=C/C=C/C=C/1C`, 53.9%. Regarding `COc1cc(F)c(F)c(Nc2ccc(I)cc2F)c1NS(=O)(=O)C1(C[C@H](O)CO)CC1`, the growth was 26.9%.

Regarding `Nc1ccc(S(=O)(=O)O)c2cc(S(=O)(=O)O)cc(O)c12`, the growth was 101%. `COc1cc2ncnc(Nc3ccc(F)c(Cl)c3)c2cc1NC(=O)/C=C/CN1CCCCC1`: the growth was -49.7% (active). The result for `COc1ccc(C(=O)N2c3ccccc3Sc3ccccc32)c(F)c1` reads 27.3%.
